Results filed as inconclusive are left out. Calls of active or inactive are those of the source. Unless noted, calls follow the shape of the dose curve; as a rule, active = well fitted curve in either direction with a large enough effect (not every such curve was filed as active); inconclusive = small, poorly fitted or top-dose-only effect, or another doubt; inactive = flat fitted curve, though single readings scatter.
Legend:
[1] = target: Lysosomal acid glucosylceramidase (Homo sapiens) (UniProt P04062); assay: Glucocerebrosidase-p2 (AID 348; in the data active = potency below about 10 µM; also: potency is read from the fitted curve at half-maximal effect); settings: purified GBA, blue fluorogenic substrate, 40 min
Lysosomal acid glucosylceramidase (Homo sapiens), sequence (P04062 whole entry, looked up): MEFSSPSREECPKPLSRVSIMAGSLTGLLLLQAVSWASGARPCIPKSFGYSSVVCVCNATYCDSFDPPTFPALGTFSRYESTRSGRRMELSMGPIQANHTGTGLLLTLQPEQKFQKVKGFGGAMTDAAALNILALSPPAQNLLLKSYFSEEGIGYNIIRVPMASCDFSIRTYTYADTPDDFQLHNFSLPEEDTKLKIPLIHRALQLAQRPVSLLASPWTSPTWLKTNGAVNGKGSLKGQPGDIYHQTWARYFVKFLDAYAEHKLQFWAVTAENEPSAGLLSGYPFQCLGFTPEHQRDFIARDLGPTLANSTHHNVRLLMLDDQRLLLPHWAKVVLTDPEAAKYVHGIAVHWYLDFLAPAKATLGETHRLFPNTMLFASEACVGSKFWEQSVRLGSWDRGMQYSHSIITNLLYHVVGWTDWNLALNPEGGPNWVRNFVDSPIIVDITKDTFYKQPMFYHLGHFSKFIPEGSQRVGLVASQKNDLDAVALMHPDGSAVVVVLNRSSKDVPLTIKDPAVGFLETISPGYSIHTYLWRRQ
Outline: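 Normal human glucocerebrosidase (0.2 nM) with blue fluorogenic substrate (80 uM final) in citrate/phosphate pH 5.9 with 10mM sodium taurocholate, 0.01% tween-20; 40 min RT, NaOH/glycine stop; fluorescence Ex 365/Em 440; AC50 from a titration from 0.6 nM upwards.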

[2] = AP1 Signaling Pathway (AID 357); settings: ME-180 AP-1-bla reporter, EGF-induced, beta-lactamase ratio, 5 h; at 7.69 µM (top of the series) unless noted;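 also: ME-180 reporter cells stimulated with EGF at its EC50 level; % is scaled to controls: 0 for no effect and ±100 for the full control effect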
Outline: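 Beta-lactamase reporter under AP-1 response element, ME-180 background. Stimulus: EC50 EGF. Compound exposure 5 h, 37 °C. Detection: CCF4, 2.5 h RT, 460/530 nm. Values: AC50 from titration.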

[3] = NFAT Signaling Pathway (AID 444); settings: Jurkat NFAT-bla M1, carbachol, beta-lactamase ratio, 5 h; at 7.69 µM (top of the series) unless noted;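 also: carbachol stimulus at about its EC50 of 1 µM final; % is scaled to controls: 0 for no effect and ±100 for the full control effect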
Outline: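 Jurkat cells with NFAT-driven β-lactamase reporter and co-expressed M1 receptor, stimulated with carbachol (final 1 uM, ~EC50), compound titration, 5 h at 37 °C. CCF4 loaded 1 h at RT; 460/530 nm ratio gave %activity and AC50.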

[4] = Stat Signaling Pathway (AID 446); settings: ME-180 (cervical carcinoma) SIE beta-lactamase reporter, IL-6 stimulated, 5 h; at 7.69 µM (top of the series) unless noted;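 also: ME-180 cervical cancer cells given 40 pM IL-6 alongside compound; SIE-controlled beta-lactamase reporter measured as 460/530 nm FRET emission ratio; % is scaled to controls: 0 for no effect and ±100 for the full control effect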
Outline: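 Compound effects on IL-6-induced STAT reporter activity were measured in ME-180 cells. After overnight culture, cells were co-treated with 40 pM IL-6 for 5 hrs before beta-lactamase substrate loading at room temperature.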

[5] = target: Glucocorticoid receptor (Homo sapiens) (UniProt P04150); assay: GR-GFP Redistribution (AID 450;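 active = compounds whose dose series gives a full or clear partial fitted curve of increased nuclear translocation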; also: potency is read from the fitted curve at half-maximal effect); settings: U2OS GR-GFP nuclear translocation, laser cytometry, 2 h
Glucocorticoid receptor (Homo sapiens), sequence (P04150 whole entry, looked up, the tested form may be a part): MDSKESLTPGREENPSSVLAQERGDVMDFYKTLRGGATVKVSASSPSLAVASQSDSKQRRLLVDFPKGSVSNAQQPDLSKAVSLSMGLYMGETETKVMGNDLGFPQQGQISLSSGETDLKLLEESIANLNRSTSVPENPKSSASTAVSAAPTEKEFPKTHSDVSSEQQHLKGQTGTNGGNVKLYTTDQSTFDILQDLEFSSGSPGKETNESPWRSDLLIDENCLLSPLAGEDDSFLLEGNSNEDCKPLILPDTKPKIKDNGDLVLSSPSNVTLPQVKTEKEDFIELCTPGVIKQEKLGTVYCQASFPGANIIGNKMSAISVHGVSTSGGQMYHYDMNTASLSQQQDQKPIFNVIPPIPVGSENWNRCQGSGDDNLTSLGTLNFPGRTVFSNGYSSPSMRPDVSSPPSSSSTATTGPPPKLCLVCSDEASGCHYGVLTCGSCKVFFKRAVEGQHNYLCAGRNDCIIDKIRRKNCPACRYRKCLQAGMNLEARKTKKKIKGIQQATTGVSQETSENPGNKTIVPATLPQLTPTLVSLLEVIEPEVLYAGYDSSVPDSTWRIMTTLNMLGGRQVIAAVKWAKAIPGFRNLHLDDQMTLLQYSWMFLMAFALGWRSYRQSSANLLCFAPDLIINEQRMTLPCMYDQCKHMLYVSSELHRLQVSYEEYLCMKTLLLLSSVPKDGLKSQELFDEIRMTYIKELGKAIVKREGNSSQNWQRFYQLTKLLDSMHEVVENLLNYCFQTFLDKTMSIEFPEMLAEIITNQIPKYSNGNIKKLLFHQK

[6] = target: Glucocorticoid receptor (Homo sapiens) (UniProt P04150); assay: GR-EFC Redistribution (AID 451; calls by dose curve; also: potency is read from the fitted curve at half-maximal effect); settings: CHO-K1 GR-EFC translocation, beta-gal luminescence, 2 h
Outline: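 CHO-K1 cells expressing nuclear EA and GR-ED fragments of b-gal; compounds titrated up to 46 uM final, 2 h at 37 C. GR nuclear translocation read as complemented b-gal luminescence after 1 h RT detection.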

[7] = target: Mitogen-activated protein kinase 10 (Mus musculus) (UniProt Q61831); assay: JNK3 AlphaScreen Assay (AID 530); settings: JNK3 lysate, c-Jun phosphorylation; series mostly up to 11.4 µM;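 also: kinase came from lysate of stimulated human HepG2 cells; signal reports phosphorylation of biotinylated GST-cJun 1-79 at Ser73 with 10 µM ATP; % is scaled to controls: 0 for no effect and ±100 for the full control effect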
Outline: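 Activity was read by AlphaScreen after JNK3-containing HepG2 lysate (cytokine pre-activated) phosphorylated biotinylated GST-cJun with 10 uM ATP at room temperature. Phospho-Ser73 cJun antibody with Protein-A acceptor beads provided detection.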

[8] = target: 3',5'-cyclic-AMP phosphodiesterase 4B (Homo sapiens) (UniProt Q07343); assay: qHTS Assay for Inhibitors of PDE-IV (AID 607; active = well fitted activation curve with a large enough effect in the main read-out, with a control signal flat, not every such curve was filed as active; also: % of control where 0% means no effect); settings: HEK293 ACTOne CNG channel cells, membrane potential fluorescence; series mostly up to 22.9 µM
3',5'-cyclic-AMP phosphodiesterase 4B (Homo sapiens), sequence (Q07343 whole entry, looked up): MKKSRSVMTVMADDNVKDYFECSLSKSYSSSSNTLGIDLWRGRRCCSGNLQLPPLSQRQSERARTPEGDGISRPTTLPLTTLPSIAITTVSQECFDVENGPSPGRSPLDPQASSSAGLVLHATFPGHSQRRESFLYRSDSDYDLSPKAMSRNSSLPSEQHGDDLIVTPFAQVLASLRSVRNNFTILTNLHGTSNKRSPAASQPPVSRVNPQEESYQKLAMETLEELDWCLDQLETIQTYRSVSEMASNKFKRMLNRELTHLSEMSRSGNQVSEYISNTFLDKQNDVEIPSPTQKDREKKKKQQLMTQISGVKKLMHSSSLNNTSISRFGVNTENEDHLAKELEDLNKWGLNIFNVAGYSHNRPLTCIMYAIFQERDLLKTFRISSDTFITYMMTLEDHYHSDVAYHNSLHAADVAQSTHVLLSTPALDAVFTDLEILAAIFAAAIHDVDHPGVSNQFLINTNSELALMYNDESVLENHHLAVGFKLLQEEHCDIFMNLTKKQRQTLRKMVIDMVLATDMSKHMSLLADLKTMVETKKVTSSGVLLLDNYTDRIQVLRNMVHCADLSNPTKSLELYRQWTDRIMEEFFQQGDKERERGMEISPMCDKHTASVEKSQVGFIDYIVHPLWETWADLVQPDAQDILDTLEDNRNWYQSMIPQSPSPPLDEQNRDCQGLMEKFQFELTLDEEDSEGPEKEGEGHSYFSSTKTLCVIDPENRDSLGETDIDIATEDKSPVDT
Outline: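 ACTOne HEK293 cells carry a modified cAMP-gated CNG channel and express endogenous PDE4; plated 1000 cells/well, compounds up to 22.9 uM final. Membrane-potential dye fluorescence (ex 535/em 590) was read; parental cells received 10 uM forskolin + 100 uM RO 20-1724.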

COc1ccc(Br)c2c1C[C@H](C(=O)O)CC2
inactive: Potency [1] > 11.4 µM | activity change, negative = inhibition [2] 12.4% | activity change, negative = inhibition [3] 2.11% | activity, negative = inhibition [4] -1.98% | Potency [5] > 46 µM | Potency [6] > 9.22 µM | Potency [7] | Potency [8]

NNC(=O)[C@@H](O)[C@H](O)C(=O)NN
inactive: Potency [1] > 11.4 µM | activity change, negative = inhibition [2] -1.69% | activity change, negative = inhibition [3] 10.2% | activity, negative = inhibition [4] -2.25% | Potency [5] > 46 µM | Potency [6] > 9.22 µM | Potency [7] | Potency [8]

CC[C@@H](c1ccc2cc(O)ccc2c1)C(C)(C)C(=O)O
inactive: Potency [1] > 11.4 µM | activity change, negative = inhibition [2] -1.38% | activity change, negative = inhibition [3] 8.96% | activity, negative = inhibition [4] 6.79% | Potency [5] > 46 µM | Potency [6] > 9.22 µM | Potency [7] | Potency [8]

N[C@@H](CCCCO)C(=O)O
inactive: Potency [1] > 11.4 µM | activity change, negative = inhibition [2] 4.11% | activity change, negative = inhibition [3] -3.02% | activity, negative = inhibition [4] -3.96% | Potency [5] > 46 µM | Potency [6] > 9.22 µM | Potency [7] | Potency [8]

CCOc1ccc(N=NS(=O)(=O)O)cc1
inactive: Potency [1] > 11.4 µM | activity change, negative = inhibition [2] 8.26% | activity change, negative = inhibition [3] -0.735% | activity, negative = inhibition [4] 8.88% | Potency [5] > 46 µM | Potency [6] > 9.22 µM | Potency [7] | Potency [8]

Cn1cnc([N+](=O)[O-])c1Sc1nc(N)nc2c1ncn2[C@H]1C[C@H](O)[C@@H](CO)O1
inactive: Potency [1] > 11.4 µM | activity change, negative = inhibition [2] -4.23% | activity change, negative = inhibition [3] -2.48% | activity, negative = inhibition [4] 0.176% | Potency [5] > 46 µM | Potency [6] > 9.22 µM | Potency [7] | Potency [8]

N=C(N)C(N=Nc1ccccc1)C(=N)N (stereo unspecified)
inactive: Potency [1] > 11.4 µM | activity change, negative = inhibition [2] 1.88% | activity change, negative = inhibition [3] 3.59% | activity, negative = inhibition [4] 1.6% | Potency [5] > 46 µM | Potency [6] > 9.22 µM | Potency [7] | Potency [8]

NCC(=O)[C@@H](O)[C@H](O)[C@H](O)CO
inactive: Potency [1] > 11.4 µM | activity change, negative = inhibition [2] -1.89% | activity change, negative = inhibition [3] 8.35% | activity, negative = inhibition [4] 3.6% | Potency [5] > 46 µM | Potency [6] > 9.22 µM | Potency [7] | Potency [8]

CC(C)c1cc(CN(C)C)c(O)c(C(C)(C)C)c1
inactive: Potency [1] > 11.4 µM | activity change, negative = inhibition [2] 1.46% | activity change, negative = inhibition [3] -5.67% | activity, negative = inhibition [4] -8.11% | Potency [5] > 46 µM | Potency [6] > 9.22 µM | Potency [7] | Potency [8]

C[N+]1(C)CCO[C@](O)(c2ccccc2)C1
inactive: Potency [1] > 11.4 µM | activity change, negative = inhibition [2] 7.17% | activity change, negative = inhibition [3] -3.28% | activity, negative = inhibition [4] 6.89% | Potency [5] > 46 µM | Potency [6] > 9.22 µM | Potency [7] | Potency [8]

O=C(O)CSc1ccccc1C(=O)O
inactive: Potency [1] > 11.4 µM | activity change, negative = inhibition [2] 9.97% | activity change, negative = inhibition [3] -5.26% | activity, negative = inhibition [4] -2.73% | Potency [5] > 46 µM | Potency [6] > 9.22 µM | Potency [7] | Potency [8]

O=C(O)Cc1cccc2c(=O)cc(-c3ccccc3)oc12
inactive: Potency [1] > 11.4 µM | activity change, negative = inhibition [2] -1.49% | activity change, negative = inhibition [3] -5.58% | activity, negative = inhibition [4] -3.42% | Potency [5] > 46 µM | Potency [6] > 9.22 µM | Potency [7] | Potency [8]

Cc1ncc(CSc2ccccc2N)c(CO)c1O
inactive: Potency [1] > 11.4 µM | activity change, negative = inhibition [2] 6.48% | activity change, negative = inhibition [3] 1.52% | activity, negative = inhibition [4] -0.62% | Potency [5] > 46 µM | Potency [6] > 9.22 µM | Potency [7] | Potency [8]

CN(C)c1ccc2nc3c(C(=O)O)cc(=O)c(O)c-3oc2c1
inactive: Potency [1] > 11.4 µM | activity change, negative = inhibition [2] -7.19% | activity change, negative = inhibition [3] 4.18% | activity, negative = inhibition [4] -14.8% | Potency [5] > 46 µM | Potency [6] > 9.22 µM | Potency [7] | Potency [8]

Cc1ccc(C)c([C@@H]2NC(=O)c3ccccc3N2)c1
inactive: Potency [1] > 11.4 µM | activity change, negative = inhibition [2] -2.78% | activity change, negative = inhibition [3] -14.2% | activity, negative = inhibition [4] -1.94% | Potency [5] > 46 µM | Potency [6] > 9.22 µM | Potency [7] | Potency [8]

N#CCCn1c(=O)c(-c2ccccc2)nc2cnc(Oc3ccccc3)nc21
inactive: Potency [1] > 11.4 µM | activity change, negative = inhibition [2] -22.6% | activity change, negative = inhibition [3] -4.58% | activity, negative = inhibition [4] 2.8% | Potency [5] > 9.22 µM | Potency [6] > 46 µM | Potency [7] | Potency [8]

C=CCSc1nc2c(N)ncnc2n1[C@@H]1O[C@H](CO)[C@@H](O)[C@@H]1O
inactive: Potency [1] > 11.4 µM | activity change, negative = inhibition [2] 4.59% | activity change, negative = inhibition [3] 2.7% | activity, negative = inhibition [4] -1.09% | Potency [5] > 46 µM | Potency [6] > 9.22 µM | Potency [7] | Potency [8]
